Records with an inconclusive call do not appear. The source made the active and inactive calls. How the source made its calls: active means hit-call score of the fitted dose curve at least 0.9, where 1 is the maximum; inconclusive means response in the unintended direction; inactive means score below 0.9.
Assays:
[1] = molecular target: Estrogen receptor (Homo sapiens) (UniProt P03372); assay: OT_ER_ERaERa_1440: Odyssey Thera (OT) 24-hour HEK293T Protein-Complementation Assay for Estrogen Receptor-alpha/-alpha Homodimer (AID 2283349);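 further: hits raise fluorescence above DMSO for agonists and antagonists alike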
Chain of Estrogen receptor (Homo sapiens) (P03372 whole entry, looked up, the tested form may be a part): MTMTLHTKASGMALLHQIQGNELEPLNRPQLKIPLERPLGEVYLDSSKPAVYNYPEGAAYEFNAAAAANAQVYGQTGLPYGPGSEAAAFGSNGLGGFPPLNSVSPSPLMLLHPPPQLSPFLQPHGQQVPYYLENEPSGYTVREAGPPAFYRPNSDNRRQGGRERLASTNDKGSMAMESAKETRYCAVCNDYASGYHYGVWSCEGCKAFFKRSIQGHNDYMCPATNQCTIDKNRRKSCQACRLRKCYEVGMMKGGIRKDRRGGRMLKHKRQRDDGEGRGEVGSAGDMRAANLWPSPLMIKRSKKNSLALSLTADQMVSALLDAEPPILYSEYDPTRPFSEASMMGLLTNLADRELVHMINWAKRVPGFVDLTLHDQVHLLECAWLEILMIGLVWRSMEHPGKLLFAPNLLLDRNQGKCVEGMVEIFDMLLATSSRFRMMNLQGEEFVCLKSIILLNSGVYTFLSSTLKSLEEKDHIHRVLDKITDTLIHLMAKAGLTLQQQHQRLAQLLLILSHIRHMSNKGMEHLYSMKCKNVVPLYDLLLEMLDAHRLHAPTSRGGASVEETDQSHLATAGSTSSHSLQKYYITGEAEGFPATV
Method in brief: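 Stably transfected HEK293T; ERα LBD homodimer PCA. 24 h dosing, fluorescence intensity read, gain-of-signal vs DMSO.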

[2] = molecular target: Estrogen receptor (Homo sapiens) (UniProt P03372); assay: OT_ER_ERaERa_0480: Odyssey Thera (OT) 8-hour HEK293T Protein-Complementation Assay for Estrogen Receptor-alpha/-alpha Homodimer (AID 2283351);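 further: rise in fluorescence from reassembled reporter fragments on ERα LBD homodimer in nucleus or whole cell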
Method in brief: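 Read-out: fluorescence intensity rise relative to DMSO, nuclear for agonists, nuclear plus cytoplasmic for antagonists. Construct is the ERα LBD (aa 310-547) homodimer fragment-complementation pair, stably expressed in HEK293T; exposure 8 h.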

[3] = molecular target: T1, Estrogen receptor (Homo sapiens) + Estrogen receptor beta (Homo sapiens) (UniProt P03372+Q92731); assay: OT_ER_ERaERb_0480: Odyssey Thera (OT) 8-hour HEK293T Protein-Complementation Assay for Estrogen Receptor-alpha/-beta Heterodimer (AID 2283352)
T1 sequence (P03372 whole entry, looked up): as the sequence (P03372 whole entry, looked up, the tested form may be a part) above
T1 sequence (Q92731 whole entry, looked up): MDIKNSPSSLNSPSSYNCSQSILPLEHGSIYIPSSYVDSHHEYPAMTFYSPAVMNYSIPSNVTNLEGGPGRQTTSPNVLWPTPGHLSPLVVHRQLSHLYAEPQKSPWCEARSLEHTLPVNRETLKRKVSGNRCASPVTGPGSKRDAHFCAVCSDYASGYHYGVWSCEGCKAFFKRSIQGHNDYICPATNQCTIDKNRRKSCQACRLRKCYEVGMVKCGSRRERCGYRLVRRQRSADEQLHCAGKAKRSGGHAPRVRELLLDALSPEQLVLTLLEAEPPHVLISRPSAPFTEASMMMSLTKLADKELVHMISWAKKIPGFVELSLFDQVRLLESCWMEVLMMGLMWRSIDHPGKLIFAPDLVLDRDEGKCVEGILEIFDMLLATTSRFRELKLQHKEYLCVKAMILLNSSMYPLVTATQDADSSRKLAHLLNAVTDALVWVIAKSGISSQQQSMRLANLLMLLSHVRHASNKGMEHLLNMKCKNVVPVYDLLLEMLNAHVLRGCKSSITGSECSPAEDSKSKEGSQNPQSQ
Method in brief: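 Compound added to HEK293T cells carrying split-reporter-tagged ER-alpha and ER-beta LBDs, incubated 8 hours, then imaged by laser scanning cytometer. Signal rise in nucleus, or nucleus and cytoplasm, over vehicle was fitted in the positive direction.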

[4] = molecular target: Androgen Receptor/SRC-1 Co-activator, AR (gene 367) (UniProt P10275); assay: OT_AR_ARSRC1_0960: Odyssey Thera (OT) 16-hour HEK293T Protein-Complementation Assay for Androgen Receptor/SRC-1 Co-activator (AID 2283353);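 further: actives raise the signal above DMSO so potency reflects increased AR and SRC-1 complex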
Chain of Androgen Receptor/SRC-1 Co-activator, AR (gene 367) (P10275 whole entry, looked up, the tested form may be a part): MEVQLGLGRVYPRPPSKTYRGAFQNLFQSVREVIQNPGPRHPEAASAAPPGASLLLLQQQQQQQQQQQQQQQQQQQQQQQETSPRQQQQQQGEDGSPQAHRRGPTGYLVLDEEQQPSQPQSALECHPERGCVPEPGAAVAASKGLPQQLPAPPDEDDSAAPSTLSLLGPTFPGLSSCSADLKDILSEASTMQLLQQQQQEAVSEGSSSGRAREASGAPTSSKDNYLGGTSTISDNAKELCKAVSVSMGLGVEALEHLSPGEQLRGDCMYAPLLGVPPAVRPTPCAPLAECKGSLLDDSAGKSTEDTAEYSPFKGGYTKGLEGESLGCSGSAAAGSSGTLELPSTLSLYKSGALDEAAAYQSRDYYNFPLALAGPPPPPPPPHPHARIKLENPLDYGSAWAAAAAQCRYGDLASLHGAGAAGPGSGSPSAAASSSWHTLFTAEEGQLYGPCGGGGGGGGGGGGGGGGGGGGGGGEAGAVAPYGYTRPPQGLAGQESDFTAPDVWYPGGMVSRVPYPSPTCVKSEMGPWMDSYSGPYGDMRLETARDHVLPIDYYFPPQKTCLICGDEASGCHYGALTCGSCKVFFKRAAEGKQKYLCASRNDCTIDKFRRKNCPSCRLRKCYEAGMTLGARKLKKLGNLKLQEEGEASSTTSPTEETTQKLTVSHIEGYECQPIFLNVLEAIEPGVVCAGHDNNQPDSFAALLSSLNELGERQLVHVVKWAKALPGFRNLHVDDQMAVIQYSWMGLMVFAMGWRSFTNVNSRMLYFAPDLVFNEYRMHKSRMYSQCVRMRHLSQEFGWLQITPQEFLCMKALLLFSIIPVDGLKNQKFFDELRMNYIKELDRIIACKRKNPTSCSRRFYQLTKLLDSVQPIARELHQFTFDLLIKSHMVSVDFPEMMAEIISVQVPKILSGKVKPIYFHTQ
Method in brief: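 Readout: 488 nm nuclear-to-cytoplasmic fluorescence ratio from imaging of at least 400 cells per image, 16 h post-dose. Reporter is Venus YFP complementation between AR and SRC-1 fusions, stably expressed in HEK293T; activity scored upward relative to DMSO.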

[5] = molecular target: Androgen Receptor/SRC-1 Co-activator, AR (gene 367) (UniProt P10275); assay: OT_AR_ARSRC1_0480: Odyssey Thera (OT) 8-hour HEK293T Protein-Complementation Assay for Androgen Receptor/SRC-1 Co-activator (AID 2283354);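 further: hits raise the complementation signal above DMSO so AC50 marks enhancers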
Method in brief: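 After 8 h dosing, stably expressing HEK293T cells with split-Venus AR/SRC-1 fusions were imaged (488, 635nm). The 488nm N/C ratio per image gave the endpoint, analysed in the positive direction against DMSO.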

[6] = molecular target: T1, Estrogen receptor (Homo sapiens) + Estrogen receptor beta (Homo sapiens); assay: OT_ER_ERaERb_1440: Odyssey Thera (OT) 24-hour HEK293T Protein-Complementation Assay for Estrogen Receptor-alpha/-beta Homodimer (AID 2283356);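 further: heteromer of ER alpha and ER beta binding domains; hits raise reporter fluorescence and both agonists and antagonists give an increase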
Method in brief: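 Stable HEK293T PCA line, ERα LBD 310-547 + ERβ LBD 263-489 fused to reporter fragments; 24 h treatment; fluorescence read by laser scanning cytometry; positive fitting direction relative to DMSO.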

[7] = molecular target: Estrogen receptor beta (Homo sapiens) (UniProt Q92731); assay: OT_ER_ERbERb_0480: Odyssey Thera (OT) 8-hour HEK293T Protein-Complementation Assay for Estrogen Receptor-beta/-beta Homodimer (AID 2283357);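 further: active means signal gain over DMSO baseline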
Chain of Estrogen receptor beta (Homo sapiens) (Q92731 whole entry, looked up, the tested form may be a part): as the sequence (Q92731 whole entry, looked up) above
Method in brief: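 Fluorescence gain from complemented reporter fragments on ER-beta LBD homodimer in HEK293T was quantified against DMSO controls after 8 h treatment, fixation in 4% formaldehyde and Draq5 staining.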

[8] = test system: NCBI gene 100848466; assay: NVS_NR_bPR: NovaScreen (NVS) Nuclear Receptor Binding Assay for bovine Progextron Receptor (PR) (AID 2283343);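 on AC50: actives lower bound radioligand signal below DMSO meaning displacement of the label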
Method in brief: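 Steps: bovine uterine membranes were dosed with chemical alongside radioligand, incubated 18 hours, then radiodetected by scintillation counting. Initial testing used 25 uM in duplicate; confirmed actives were rerun as concentration series.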

[9] = molecular target: human Constitutive Androstane Receptor (CAR), NR1I3 (gene 9970) (UniProt Q14994); assay: NVS_NR_hCAR_Antagonist: NovaScreen (NVS) Nuclear Receptor Binding Assay for human Constitutive Androstane Receptor Antagonism (CAR) (AID 2283344)
Method in brief: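 Single 25 uM duplicate primary screen, with concentration-series follow-up on actives. Cell-free binding format run in antagonist mode, TR-FRET signal taken 1 h post-dose; activity is signal loss relative to DMSO.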

[10] = test system: guinea pig Histamine Receptor (H2), gene 100729734; assay: NVS_GPCR_gH2: NovaScreen (NVS) G Protein-Coupled Receptor Assay for guinea pig Histamine Receptor (H2) (AID 2283342)
Method in brief: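 Guinea pig striatal membrane preparation with specific radioligand; bound counts measured by filtration and scintillation 1 h post-dosing, DMSO as baseline. Chemicals passing a 25 uM duplicate screen were titrated to a 50 uM maximum.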

[11] = molecular target: Estrogen receptor (Homo sapiens) (UniProt P03372); assay: NVS_NR_hER: NovaScreen (NVS) Nuclear Receptor Binding Assay for human Estrogen Receptor (ER) (AID 2283348)
Method in brief: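 Radiodetection of ligand displacement in a lysate-based, cell-free format using MCF7 extracts, read at 18 hours. Duplicate 25 uM primary testing, then concentration series for actives.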

[12] = molecular target: rat Mineralocorticoid Receptor (MR), Nr3c2 (gene 25672) (UniProt P22199); assay: NVS_NR_rMR: NovaScreen (NVS) Nuclear Receptor Binding Assay for rat Mineralocorticoid Receptor (MR) (AID 2283355)
Method in brief: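 Single-concentration duplicate screen (25 uM) of radioligand binding in adrenalectomized rat brain supernatant; scintillation detection 24 h after dosing. Positive and negative controls ran on each plate, and confirmed actives went to concentration-response.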

[13] = molecular target: human Peroxisome Proliferator-activated Receptor alpha (PPARa), PPARA (gene 5465) (UniProt Q07869); assay: NVS_NR_hPPARa: NovaScreen (NVS) Nuclear Receptor Binding Assay for human Peroxisome Proliferator-activated Receptor alpha (PPARa) (AID 2283359);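 further: activity means loss of TR-FRET signal versus DMSO baseline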
Chain of human Peroxisome Proliferator-activated Receptor alpha (PPARa), PPARA (gene 5465) (Q07869 whole entry, looked up): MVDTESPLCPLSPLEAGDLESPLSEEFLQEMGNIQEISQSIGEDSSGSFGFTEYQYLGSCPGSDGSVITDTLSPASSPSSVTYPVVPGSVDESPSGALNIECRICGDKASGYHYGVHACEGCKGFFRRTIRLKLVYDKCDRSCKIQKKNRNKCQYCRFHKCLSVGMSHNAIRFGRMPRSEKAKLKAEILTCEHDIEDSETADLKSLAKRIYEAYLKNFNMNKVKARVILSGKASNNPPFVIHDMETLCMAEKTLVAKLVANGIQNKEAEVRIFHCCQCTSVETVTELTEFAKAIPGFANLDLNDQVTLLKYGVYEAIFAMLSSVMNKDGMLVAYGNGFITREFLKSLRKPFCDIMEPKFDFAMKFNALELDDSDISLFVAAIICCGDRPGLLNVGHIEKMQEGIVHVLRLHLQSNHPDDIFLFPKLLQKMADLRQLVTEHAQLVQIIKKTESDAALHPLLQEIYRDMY
Method in brief: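 One-hour incubation, cell-free extracted protein, TR-FRET binding readout; signal loss vs DMSO scored. Screen: 25 uM duplicates, confirmatory dose series for actives.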

[14] = molecular target: PGR (gene 5241) (UniProt P06401); assay: NVS_NR_hPR: NovaScreen (NVS) Nuclear Receptor Binding Assay for human Progestron Receptor (PR) (AID 2283360);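 further: active means loss of bound radioligand signal versus DMSO baseline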
Method in brief: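 Competitive displacement of a labelled radioligand from T47D-derived receptor protein is measured in a cell-free format. Initial testing uses 25 uM in duplicate, with positive and negative controls on every plate.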

[15] = molecular target: rat Gamma-Aminobutyric Acid Type A Receptor BDZ, alpha 6 site (GABARa6), Gabra6 (gene 29708) (UniProt P30191); assay: NVS_LGIC_rGABARa6: NovaScreen (NVS) Ligand-Gated Ion Channel Assay for rat Gamma-Aminobutyric Acid Type A Receptor BDZ, alpha 6 site (GABARa6) (AID 2283339)
Method in brief: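 Actives from a 25 uM duplicate screen were retested in concentration series (max 50 uM). Specific radioligand displacement from rat cerebellar membranes was counted by filter-based scintillation at 1 h; DMSO served as baseline.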

[16] = molecular target: Bile acid receptor (Homo sapiens) (UniProt Q96RI1); assay: NVS_NR_hFXR_Antagonist: NovaScreen (NVS) Nuclear Receptor Binding Assay for human Farnesoid X Receptor Antagonism (FXR) (AID 2283350)
Method in brief: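 Antagonist-format time-resolved FRET binding assay with extracted human receptor protein, read 1 hour after compound addition. Compounds first screened at 25 uM in duplicate, then actives tested in concentration series, with loss of signal relative to DMSO.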

[17] = molecular target: Retinoic acid receptor alpha (Homo sapiens) (UniProt P10276); assay: NVS_NR_hRAR_Antagonist: NovaScreen (NVS) Nuclear Receptor Binding Assay for human Retinoic Acid Alpha Receptor Antagonism (RAR) (AID 2283358)
Method in brief: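 Chemicals were first tested in duplicate at 25 uM, then actives in concentration series, in a cell-free TR-FRET antagonist binding format. Measurements were taken 2 hours after dosing and loss of signal was evaluated against DMSO controls.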

[18] = molecular target: bovine Estrogen Receptor (ER), ESR1 (gene 407238) (UniProt P49884); assay: NVS_NR_bER: NovaScreen (NVS) Nuclear Receptor Binding Assay for bovine Estrogen Receptor (ER) (AID 2283345);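 further: actives lower the bound radioligand count which means they displace the ER ligand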
Chain of bovine Estrogen Receptor (ER), ESR1 (gene 407238) (P49884 whole entry, looked up): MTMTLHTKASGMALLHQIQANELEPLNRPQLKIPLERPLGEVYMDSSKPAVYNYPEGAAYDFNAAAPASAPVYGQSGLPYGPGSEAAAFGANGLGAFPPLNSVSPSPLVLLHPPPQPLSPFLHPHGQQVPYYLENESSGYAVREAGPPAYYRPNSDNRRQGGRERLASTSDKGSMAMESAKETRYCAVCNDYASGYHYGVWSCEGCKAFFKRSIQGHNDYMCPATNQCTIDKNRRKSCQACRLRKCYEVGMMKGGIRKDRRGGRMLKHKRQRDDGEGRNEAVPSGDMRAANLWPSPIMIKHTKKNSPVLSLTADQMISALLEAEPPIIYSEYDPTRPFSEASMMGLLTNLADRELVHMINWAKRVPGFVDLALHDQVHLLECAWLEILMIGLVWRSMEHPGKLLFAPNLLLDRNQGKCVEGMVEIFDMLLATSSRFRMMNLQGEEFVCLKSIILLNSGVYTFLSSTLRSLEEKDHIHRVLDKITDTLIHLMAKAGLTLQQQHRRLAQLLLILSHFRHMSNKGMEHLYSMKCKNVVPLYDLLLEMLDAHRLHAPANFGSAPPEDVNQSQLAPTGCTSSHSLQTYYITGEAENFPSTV
Method in brief: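 Bovine uterine membranes; tritiated or iodinated radioligand; competitive displacement; 18 h; scintillation read; DMSO negative control; 25 uM duplicates, then concentration series for actives.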

[19] = molecular target: rat Glycine Receptor, Strychnine-sensitive (GlyRStrySens), Glra1 (gene 25674) (UniProt P07727); assay: NVS_LGIC_rGlyRStrySens: NovaScreen (NVS) Ligand-Gated Ion Channel Assay for rat Glycine Receptor, Strychnine-sensitive (GlyRStrySens) (AID 2283341)
Chain of rat Glycine Receptor, Strychnine-sensitive (GlyRStrySens), Glra1 (gene 25674) (P07727 whole entry, looked up): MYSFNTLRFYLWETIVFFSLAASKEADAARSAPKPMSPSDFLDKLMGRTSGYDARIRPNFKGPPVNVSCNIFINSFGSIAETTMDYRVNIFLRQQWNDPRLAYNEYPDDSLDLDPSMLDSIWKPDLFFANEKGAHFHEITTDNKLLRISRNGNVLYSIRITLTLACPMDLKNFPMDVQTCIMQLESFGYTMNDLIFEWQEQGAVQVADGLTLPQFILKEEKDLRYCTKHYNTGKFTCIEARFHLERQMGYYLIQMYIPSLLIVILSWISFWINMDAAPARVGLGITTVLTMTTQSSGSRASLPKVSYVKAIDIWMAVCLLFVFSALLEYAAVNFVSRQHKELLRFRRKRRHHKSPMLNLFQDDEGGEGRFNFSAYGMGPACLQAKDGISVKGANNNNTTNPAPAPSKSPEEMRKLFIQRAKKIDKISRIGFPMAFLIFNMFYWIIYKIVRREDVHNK
Method in brief: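 Radioligand displacement on rat spinal cord membranes, 1 hr, filter scintillation read-out. Single-concentration duplicate screen at 25 uM; chemicals meeting threshold (e.g., 30% inhibition) rerun in concentration-response up to 50 uM. Loss of binding fitted versus DMSO.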

Measured: AC50

CNC(=O)Oc1cccc2c1OC(C)(C)C2
inactive: [1] | [2] | [3] | [4] | [5] | [6] | [7]

CN(C)[C@@H]1C(=O)C(C(N)=O)=C(O)[C@@]2(O)C(=O)C3=C(O)c4c(O)cccc4[C@@](C)(O)[C@H]3C[C@@H]12
inactive: [8]

CCCCC(CC)COC(=O)c1ccc(C(=O)OCC(CC)CCCC)c(C(=O)OCC(CC)CCCC)c1 (stereo not drawn)
inactive: [4] | [5]
active: [9] 10.7 µM

CCC[CH2][Sn]([Cl])([CH2]CCC)[CH2]CCC
inactive: [11] | [1] | [2] | [12]
active: [10] 3.05 µM | [8] 2.4 µM | [13] 0.0235 µM | [14] 2.92 µM

O=C(Nc1ccccc1)c1ccccc1I
inactive: [11] | [1] | [2] | [4] | [5] | [6]

Cc1ccc(N)c(N)c1
inactive: [15] | [7]

CCNS(=O)(=O)C(F)(F)C(F)(F)C(F)(F)C(F)(F)C(F)(F)C(F)(F)C(F)(F)C(F)(F)F
inactive: [16] | [4] | [5] | [17] | [13]
active: [9] 24.1 µM

OCCOCCO
inactive: [1] | [2] | [3] | [6] | [7]

CCCCCCCCCCCCCN1CC(C)OC(C)C1 (stereo not drawn)
inactive: [1] | [2] | [3] | [6] | [7]

ClC1=C(Cl)C2(Cl)C3C(Cl)C=CC3C1(Cl)C2(Cl)Cl (stereo not drawn)
inactive: [1] | [2] | [3] | [6] | [7]

O=C(Oc1ccc(Br)cc1)N1CCN2CCC1CC2
inactive: [1] | [2]

C[N+](C)(C)CC1CO1 (stereo not drawn)
inactive: [1] | [2] | [3] | [5] | [6] | [7]

Cc1ccc([N+](=O)[O-])cc1
inactive: [18] | [1] | [2] | [3] | [6] | [7]

CCOC(=O)[C@]1(c2ccccc2)Oc2ccccc2[C@@H]1N
active: [19] 25 µM | [10] 4.92 µM
inactive: [8] | [13]

Nc1ccc(Cc2ccc(N)cc2)cc1
inactive: [19]

CCCCCOC(=O)c1ccccc1C(=O)OCCCCC
active: [1] 33.1 µM | [2] 56.2 µM | [3] 22.1 µM | [6] 42 µM | [7] 29.9 µM
inactive: [18]

— PubChem BioAssay (EPA / NIEHS)
